From PubChem BioAssay (NCI) come the findings set out here.

Molecules are shown by their SMILES. Compounds without any hit were thinned out: in the full panel of roughly 83,000, 20% have a hit.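 Growth was measured after 48 h exposure to one concentration of compound in 96-well plates. Values under 10 count as active.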 A number with no mark means an inactive call. Calls of active or inactive are those of the source.

The subject of this assay is NCI-H460 lung. As to the kind of experiment: NCI-60 one-dose screen, 48 h (100 = growth as untreated, 0 = no growth, -100 = all killed). The conditions noted are these: 10 µM. On the procedure: Growth inhibition of the NCI-H460 human Non-Small Cell Lung tumor cell line is measured as a screen for anti-cancer activity. Cells are grown in 96 well plates and exposed to the test compound for 48 hours. Compounds are tested at a single concentration, which is 10^-5 M for most compounds. The reported endpoint is percent growth (GI% or GIPRCNT), where numbers from 0 - 100% represent growth inhibition, and numbers from -100% - 0 represent cell death. For example, a value of 40 represents 60% growth inhibition. A value of 0 means no net growth occurred over the course of the experiment. A value of -40 indicates 40% of cells at the beginning of the experiment died by the end of the experiment. A value of -100 means all cells are dead at the end of the experiment.
NCI-60 Human Tumor Cell Lines Screen was performed using the standard one-dose NCI protocol, which is described in more detail at https://dtp.cancer.gov/discovery_development/nci-60/default.htm.
Compounds with GIPRCNT values below 10 were considered active. Activity score was based on GIPRCNT using the following formula: […]
Score is 0 for GIPRCNT values of 100 or above, 50 for GIPRCNT values of 0, and 100 for GIPRCNT values of -100.
As for `Cc1ncc(C#N)c(N)n1`, the growth is 102%.

Take `O=c1[nH][nH]c(=O)c2cc([N+](=O)[O-])ccc12`: the growth was 111%.

With `C#C[C@H]1CCCCCC1O` (stereo not given in full), the growth is 106%.

For the molecule `CN(C)c1ccc(S(=O)(=O)O)cc1`, the growth is 109%.

`OC1CCCc2ccccc21` (stereo not given): the growth was 101%.

Consider `C=CCOC(=O)C(=O)OCC=C`, for which the growth is 112%.

With `CNS(=O)(=O)c1ccc(Cl)c(Cl)c1`, the growth was 109%.

Consider `O=C1N(C[P+](c2ccccc2)(c2ccccc2)c2ccccc2)CCCN1C[P+](c1ccccc1)(c1ccccc1)c1ccccc1`, for which the growth was 107%.

For the molecule `CC1(C)N=C(N)N=C(N)N1c1ccc(Cl)cc1`, the growth is 18.3%.

As to `COc1ccc(C2(O)CCCCC2)cc1`, the growth was 105%.

As for `Cc1cc(C)c(N)c(S(=O)(=O)O)c1`, the growth is 102%.

Consider `O=c1cc2oc3cc(O)c(O)cc3c(-c3ccccc3O)c-2cc1O`, for which the growth is 96%.

Turning to `O=[N+]([O-])c1ccc(N=Nc2ccc(O)c3ccccc23)cc1`, the growth is 30.9%.

As to `Cc1nc2ccccc2c(C(=O)O)c1O`, the growth is 110%.

On to `Cc1cccc([N+](=O)[O-])c1Cl`, for which the growth is 108%.

Regarding `Cc1cc(N)ccc1-c1ccc(N)cc1C`, the growth was 104%.

Take `CCOC(=O)c1cc(/C=C/c2ccc(Cl)cc2Cl)on1`: the growth was 3.82% (active).

For `CCCCOC(=O)c1ccc(C(C)C)cc1`, the growth is 109%.

Regarding `Cc1ccc(C)n1-c1ccsc1C(=O)NNC(=O)CCl`, the growth was 101%.

For the molecule `C#CCSc1nnnn1-c1ccc(Br)c(C)c1`, the growth is 97%.

For `Cc1ccc(C(=O)c2ccccc2)c(C)c1`, the growth was 110%.

For `Cc1cc(=O)cc(C)n1-c1ccccc1`, the growth was 107%.

Take `NC(=S)CN1CCOCC1`: the growth was 105%.

Take `OCC(O)C(O)C(O)C(O)/C=N/O` (stereo not given): the growth was 99.8%.

For `C/C(=C\c1ccc([N+](=O)[O-])cc1)C(=O)O`, the growth is 102%.

Regarding `CC(C)C(C#N)(C(C)C)C(C)C`, the growth was 102%.

For the molecule `O=c1[nH]n(-c2ccccc2)c(=O)cc1Cl`, the growth is 109%.

In the case of `O=C1Cc2ccccc2C(=O)O1`, the growth is 108%.

On to `CCC/C=C(/C(C)=O)C(=O)OCC`, for which the growth is 114%.

In the case of `O=C1C[C@H](c2ccccc2)[C@H](c2ccccc2)C1`, the growth was 112%.

Turning to `O=C(O)/C=C/C(=O)NCc1ccccc1`, the growth was 104%.

For `CCOC(=O)C(=O)C=P(c1ccccc1)(c1ccccc1)c1ccccc1`, the growth is 103%.

For the molecule `N#CC1(Nc2ccc3c4c(cccc24)CC3)CCCCC1`, the growth was 105%.

On to `CCOC(=O)CNN`, for which the growth is 99.6%.

For `Cc1ccc(C(O)C2CC2)cc1` (stereo not given), the growth was 103%.

Consider `S=C1CCCCCN1`, for which the growth was 106%.

Turning to `Cc1cc2nc(CC(=O)c3cccc([N+](=O)[O-])c3)c(=O)[nH]c2cc1C`, the growth was 87.6%.

`NC(=O)c1ccc(N=C(N)N=C(N)N)cc1`: the growth is 104%.

As to `O=S(=O)(Cc1ccccc1)c1ccccc1`, the growth was 112%.

As to `CCCCCC(C)(CC(=O)O)CC(=O)O`, the growth is 108%.
